Experimental data: PubChem BioAssay AID504834 (National Center for Advancing Translational Sciences (NCATS), 2011)
Screen size: about 320,000 compounds; about 22,000 (6.9%) were called active. Inconclusive results (about 27%) are left out. Calls follow the shape of the dose curve; as a rule, active = well fitted inhibition curve with a large enough effect; inconclusive = small, poorly fitted or top-dose-only effect, or another doubt; inactive = no such curve, though single readings can be large or run the other way. What follows is part of a selection rich in actives, with near analogues and random picks from the rest.

assay: Primary qHTS for delayed death inhibitors of the malarial parasite plastid, 96 hour incubation; conditions: P. falciparum luciferase reporter growth; series mostly up to 28.7 µM; activity change, negative = inhibition: at the top concentration
Text: The goal of this screen is to discover new antimalarial compounds that act by inhibiting the development of the apicoplast in the malarial parasite Plasmodium falciparum. The biochemical processes that make this organelle essential for erythrocytic stage parasites are not well understood. However, antibiotics such as azithromycin and tetracycline, which target the apicoplast translational machinery, have a potent antimalarial effect.
We have developed a cell-based assay that measures parasite growth based on the expression of an integrated copy of a firefly luciferase reporter. To detect small molecules that cause this "delayed death" phenotype, erythrocytes infected with the luciferase-expressing parasites were incubated with compounds for either one or two generations, corresponding to 48 and 96 hours, respectively. Compounds that inhibit parasite growth in the second generation, but not the first, should be enriched in antimalarials that target the apicoplast. Growth inhibition is detected by a decrease in luciferase activity.
Assay Provider: David Fidock and Eric Ekland, Columbia University
Keywords: NIH Roadmap, MLPCN, MLI, MLSMR, qHTS, NCGC, qHTS, malaria, luciferase, viability
Four microliters of infected erythrocytes (2% hematocrit, 0.05% parasitemia final concentration) in culture medium were dispensed and the plates incubated for 96 hours at 37 C in 5% CO2. Two microliters of luciferase detection reagent was added and luminescence was detected by a ViewLux (PerkinElmer) reader.
% is scaled to controls: 0 for no effect and ±100 for the full control effect; potency is read from the fitted curve at half-maximal effect.

SMILES | activity change, negative = inhibition | Potency
OCC[C@H]1C[C@@H](O)[C@H](O)[C@]2(OCCCc3ccccc32)O1 | 63.6% (inactive) | 
Cc1c(Cc2ccccc2)c(=O)oc2cc(OCC(N)=O)ccc12 | 56.5% (inactive) | 
Cc1cccc2c1N(CC(=O)OC(C)C)C(=O)C2=O | 38.3% (inactive) | 
COc1ccc(CN(C)C(=O)Cc2c[nH]c3ccccc23)c(OC)c1OC | 5.46% (inactive) | 
O=C(O)C1CCC(CNS(=O)(=O)c2ccc(Br)cc2)CC1 (centres undefined) | 2.75% (inactive) | 
Cc1ccc(C)c(OCC(=O)NNC(=O)C2CCC2)c1 | 23.9% (inactive) | 
Cc1csc2nc(O)c(C(=O)NCCN3CCOCC3)c(=O)n12 | 12% (inactive) | 
O=C(NCc1cc(F)cc(C(F)(F)F)c1)C1CCC(=O)N(C2CCCC2)C1 (centres undefined) | -15.9% (inactive) | 
COc1ccc2cc(C3=CC(=O)C[C@H](c4ccc5c(c4)OCO5)C3)ccc2c1 | -36.2% (inactive) | 
CCc1ccc(S(=O)(=O)NCC(O)COc2ccc(OC)cc2)cc1 (centres undefined) | 30.5% (inactive) | 
O=C(CSc1nc2ccccc2[nH]1)N/N=C/C=C\c1ccccc1[N+](=O)[O-] | -5.62% (inactive) | 
CCC(=O)Nc1sc(C(=O)N2CCCCC2)c(C)c1C#N |  | 14.7 µM (active)
O=C(CSc1nnc(-c2cccs2)n1Cc1ccccc1)N1CCc2ccccc2C1 |  | 10.4 µM (active)
Cc1ccc(NC(=O)Cc2nnc(SCC(=O)Nc3nncs3)n2C)cc1 | -28.1% (inactive) | 
O=C(CSc1nnc(CNC(=O)c2ccc(F)cc2)o1)Nc1ccc2c(c1)OCO2 | 17.8% (inactive) | 
COc1ccccc1C(=O)Nc1ccc(OCc2nnc3c4ccccc4c(C)nn23)cc1 |  | 9.28 µM (active)
CCCn1nc(C(=O)Nc2ccc3nc(C)sc3c2)c2ccccc2c1=O | -16% (inactive) | 
Cc1occc1C(=O)N1CCCc2ccccc21 |  | 10.4 µM (active)
C=C1c2c(Cl)ccc(O)c2C(O)=C2C(=O)[C@]3(O)C(O)=C(C(N)=O)C(=O)[C@@H](N(C)C)[C@@H]3[C@@H](O)C12 (some centres undefined) |  | 0.738 µM (active)
Oc1ccccc1CNc1ncc(Br)cc1Br |  | 13.1 µM (active)
COc1ccc(Cl)cc1NC(=O)CCN1CCOCC1 | 1.33% (inactive) | 
CCCOc1ccc(CN(CCO)CCO)cc1C(=O)OC |  | 8.28 µM (active)
O=C(COC(=O)CCCN1C(=O)c2cccc3cccc(c23)C1=O)NC1CCS(=O)(=O)C1 (centres undefined) | 30.8% (inactive) | 
Nc1nc(SCC(=O)Nc2cc(C(F)(F)F)ccc2Cl)[nH]c(=O)c1NC(=O)c1ccco1 | 48.7% (inactive) | 
NC(=O)c1ccsc1NC(=O)COC(=O)COc1ccc(C=O)cc1 | -16.1% (inactive) | 
Cc1nc2ccccc2c(=O)n1-c1ccc(NS(=O)(=O)c2ccc(F)cc2F)cc1 | 17.4% (inactive) | 

SMILES | activity change, negative = inhibition | Potency
COc1ccccc1CN1CCN(Cc2cc(OC)c(OC)cc2OC)CC1 | -11.7% (inactive) | 
CCOc1ccc(CCNC(=O)COC(=O)C2CCN(c3ccc(C(F)(F)F)cn3)CC2)cc1OCC | -3.1% (inactive) | 
CC(C)OC(=O)CN1C(=O)C(=O)c2ccccc21 |  | 2.08 µM (active)
O=C(NCC(c1cccs1)N1CCOCC1)c1cc(Cl)ccc1[N+](=O)[O-] (centres undefined) | 13.4% (inactive) | 
CCCCC(NS(=O)(=O)c1ccc(C)cc1)C(=O)Oc1ccc2c3c(c(=O)oc2c1)CCC3 (centres undefined) | 19.9% (inactive) | 
CCOC(=O)Nc1sc(C(=O)N(C)C)c(C)c1C(=O)OCC | 207% (inactive) | 
O=C(Nc1nnc(CCN2CCCCC2)s1)c1cccc(Cl)c1 | 29.8% (inactive) | 
COc1ccc(-n2nc(C(=O)NCC(=O)Nc3cccc(C)n3)c3ccccc3c2=O)cc1 | 19.7% (inactive) | 
Cc1sc2ncn(CC(=O)NCCCC(=O)NCc3ccc(F)cc3)c(=O)c2c1C | -22.9% (inactive) | 
C=CCCC(=O)Nc1nc(C)c(-c2csc(Nc3ccc(Cl)cc3)n2)s1 |  | 0.657 µM (active)
CCN(CC(=O)NCc1cccs1)C(=O)c1ccc(OC)c(S(=O)(=O)N2CCOCC2)c1 | 4.92% (inactive) | 
COC(=O)c1ccc(S(=O)(=O)N(CCO)Cc2ccccc2)n1C | 4.12% (inactive) | 
Cc1cc(C)n2nc(C(=O)OCC(=O)N(CCC#N)c3ccc(F)cc3)nc2n1 | -7.01% (inactive) | 
Cc1cc2c(cc1C)N(Cc1ccccc1)C1=NCCCN12 |  | 7.38 µM (active)
Cc1ccc(C(=O)NCCc2nnc(SCC(=O)Nc3cccc(C(=O)O)c3)n2C)cc1 | 4.52% (inactive) | 
CCOC(=O)N1CCN(S(=O)(=O)c2ccc(Br)cc2)CC1 | -3.72% (inactive) | 
O=C(NNS(=O)(=O)Cc1ccccc1)c1ccc([N+](=O)[O-])cc1 | 5.29% (inactive) | 
CCOC(=O)C1(Cc2ccccc2C)CCCN(C(=O)CCc2c(C)noc2C)C1 (centres undefined) |  | 11.7 µM (active)
COc1ccc(C(C)(C)C)cc1NC(=O)CCN1C(=O)C2CCCCC2C1=O (centres undefined) | -28.3% (inactive) | 
CCN1CCN(CC(=O)Nc2sc3c(c2C#N)CCC3)CC1 | 8.13% (inactive) | 
Cc1cc(O)ccc1-c1cnc2ccccc2n1 |  | 2.62 µM (active)
CC(C)OC(=O)CN1C(=O)c2ccccc2C1=O |  | 7.38 µM (active)
Cc1cccc(NC(=O)Cn2c(=O)n(Cc3ccccc3)c(=O)c3c(C)c(C)sc32)c1 |  | 14.7 µM (active)
COc1ccc(-n2nc3c(N4CCC(C(=O)NCc5ccccc5)CC4)nnc(C)c3c2C)cc1 |  | 13.1 µM (active)
Cc1ccc(Nc2nc(-c3ccc(O)cc3O)cs2)nc1 | 20.1% (inactive) | 
CCOC(=O)N1CCN(C(=O)C2CC(c3ccc(F)cc3)=NO2)CC1 (centres undefined) |  | 4.65 µM (active)

SMILES | activity change, negative = inhibition | Potency
CC1=C(C(N)=O)C(c2ccc(F)cc2)n2nc(CCCO)nc2N1 (centres undefined) | 28.2% (inactive) | 
Cc1ccc(S(=O)(=O)N2CCC(C)CC2)cc1C(=O)NCc1ccccn1 | 6.35% (inactive) | 
O=C(CCNS(=O)(=O)c1cccs1)N1CCN(c2ccc(F)cc2)CC1 | -21.8% (inactive) | 
CN(CC(=O)Nc1ccc(F)c(F)c1F)C(=O)Cn1cnc2c1c(=O)n(C)c(=O)n2C | -15% (inactive) | 
CC(=O)Nc1ccccc1OC(=O)N1CCOCC1 | 49.8% (inactive) | 
Nc1c(N(CCO)C(=O)C2CCCCC2)c(=O)[nH]c(=O)n1Cc1ccccc1 | -15.8% (inactive) | 
CCOc1ccc(CN(CCCl)CCCl)cc1C(=O)OC | 64.7% (inactive) | 
CCc1nc2cccnc2n1-c1ccc(C(=O)O)cc1 | -9.55% (inactive) | 
CC(=O)Nc1cccc([N+](=O)[O-])c1 | -0.229% (inactive) | 
CC(OC(=O)CN1C(=O)c2ccccc2C1=O)C(=O)c1ccccc1 (centres undefined) | 13.1% (inactive) | 
Cn1nnnc1SCC(=O)Nc1ccccc1C(=O)NC1CC1 | 11.2% (inactive) | 
CCN(CC)C(=O)C(=O)Nc1cccc(Br)c1 | -5.94% (inactive) | 
CC1CCN(c2ccc([N+](=O)[O-])c(SCCO)c2)CC1 | -9.96% (inactive) | 
CCSc1nc(-c2ccc(OC)cc2)cc(-c2ccc(OC)cc2)c1C#N |  | 4.65 µM (active)
Cc1noc(C)c1COc1ccccc1C(=O)N(C)CC(=O)Nc1cccc(F)c1 | 16.9% (inactive) | 
O=C(NCc1ccco1)c1ccc([N+](=O)[O-])cc1Cl | -5.31% (inactive) | 
CC1C(=O)Nc2ccccc2N1C(=O)c1c(F)cccc1F (centres undefined) | -2.07% (inactive) | 
CCCCC(=O)Nc1nc(C)c(-c2csc(Nc3ccc(Cl)cc3)n2)s1 |  | 3.29 µM (active)
COc1ccc2oc(=N)c(C(=O)Nc3ccc(Br)cc3)cc2c1 | 257% (inactive) | 
O=C(COC(=O)/C=C/c1cccs1)NC1CCCCC1 | 15.1% (inactive) | 
Cn1c(SCC(=O)N2CCCCC2)nc2c(c1=O)SCC2 | -11.4% (inactive) | 
COc1ccccc1C1C(C(N)=O)=C(C)Nc2nc(CCCO)nn21 (centres undefined) | 9.37% (inactive) | 
O=C(CCn1nnc2ccccc2c1=O)N[C@@H](Cc1c[nH]c2ccccc12)C(=O)O | 29.9% (inactive) | 
COCCn1c(SCC(=O)Nc2cc(Cl)ccc2OC)nc2c(c1=O)SC(C)C2 (centres undefined) |  | 3.7 µM (active)
Cc1ccc(NC(=S)NCCc2ccc(Cl)cc2)c(C)c1 | -9.71% (inactive) | 
CC1(C)CC(=O)c2ccc(O)cc2O1 | 31% (inactive) | 

SMILES | activity change, negative = inhibition | Potency
CN1CCN(Cc2nc3cc(NC(=O)COc4ccc([N+](=O)[O-])cc4)ccc3n2C)CC1 | -17.9% (inactive) | 
O=C(Nc1cccc([N+](=O)[O-])c1)c1ccc2c(c1)OCO2 | 200% (inactive) | 
Cc1cc(C)n2nc(C(=O)OCC(=O)N(C)CC(=O)Nc3ccc(F)cc3)nc2n1 | 7.58% (inactive) | 
COc1ccccc1NC(=O)C1=C(C)Nc2ncnn2C1c1ccc(C)o1 (centres undefined) | -29.5% (inactive) | 
Cn1c(-c2sc3cc(C(F)(F)F)cnc3c2-c2ccccc2)n[nH]c1=S | -10.7% (inactive) | 
O=C(CCC(=O)c1cccs1)NC1CCCCCC1 | 321% (inactive) | 
COc1ccc(C2NC(=O)N(C)C(C)=C2[N+](=O)[O-])cc1 (centres undefined) | 86.1% (inactive) | 
Cc1ccc(N2CC(C(=O)Nc3cc(Cl)ccc3-n3cncn3)CC2=O)cc1 (centres undefined) | 19% (inactive) | 
CC1CCCN(C(C(=O)Nc2ccc(C(C)C)cc2)c2ccc3c(c2)OCO3)C1 (centres undefined) | -56.8% (inactive) | 
O=C(CSc1ccc(-c2ccc(F)cc2)nn1)Nc1ccc2c(c1)OCCO2 | 2.54% (inactive) | 
COC(=O)c1ccc(COc2cc([N+](=O)[O-])cc3cccnc23)cc1 | 105% (inactive) | 
CC(NC(=O)c1ccco1)c1ccc2c(c1)OCO2 (centres undefined) | -13.1% (inactive) | 
CCCc1cc(=O)oc2c(C)c(OC(C)C(=O)NCC(O)c3ccccc3)ccc12 (centres undefined) | -15.3% (inactive) | 
COc1cccc(/C=C2\C=C(c3ccc(C)cc3)OC2=O)c1OC(C)=O | 32.9% (inactive) | 
CCOC(=O)c1c(CN2CCOCC2)n(-c2ccccc2)c2ccc(O)cc12 | 0.0544% (inactive) | 
COc1ccc(CN(C)C(=O)c2cc(-c3ccc(C)cc3C)nc3ccccc23)c(OC)c1OC |  | 13.1 µM (active)
COC(=O)c1ccc(NC(=O)c2cc(Cl)ccc2OC)cc1 | 0% (inactive) | 
CC(C)OCC(O)CN1CCN(C(c2ccccc2)c2ccccc2)CC1 (centres undefined) | -7.62% (inactive) | 
CC(Sc1ncnc2c1cnn2-c1ccccc1)C(=O)Nc1ccc(N2CCOCC2)cc1 (centres undefined) | 52.5% (inactive) | 
O=C(NC1CCCC1)C(c1c(F)cccc1Cl)N(C(=O)c1csnn1)C1CC1 (centres undefined) | -4.38% (inactive) | 
CCOC(=O)c1c(C)oc2ccc(OCC(=O)N(CC)CC)cc12 | 3.22% (inactive) | 
COc1ccccc1NC(=S)N1CCN(C(c2ccccc2)c2ccccc2)CC1 | 26.1% (inactive) | 
COc1ccccc1C(=O)NNC(=O)c1ccc(NC(=O)c2ccccc2)cc1 | 19.4% (inactive) | 
CC(=O)Nc1ccc(-c2csc(NC(=O)Nc3ccccc3)n2)cc1 | -17% (inactive) | 
CC(=O)Nc1cccc(-c2cnc3ccccc3n2)c1 | -1.47% (inactive) | 
COc1cc(CCC(=O)N2CCN(c3ccccc3Cl)CC2)cc(OC)c1OC | -23.8% (inactive) | 
